mTORC1 inh – inhibitors of mTORC1 signaling in Tsc2-/- p53-/- MEF cells | Potency, µM (highest dose often 38.3 µM), for the others: at the highest dose activity change, negative = inhibition, hits mostly inhibitors | AID 493208 | actives 0.78% (n = 44,000) | Tsc2-/- p53-/- MEF, phospho-rpS6 immunofluorescence/PI, 24 h;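 note: plate controls were DMSO for no effect and rapamycin for full effect; nearly all actives have a fitted effect of over 50% in size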
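Read-out: phospho-S6 Alexa-488 intensity over PI intensity per well, scored as % active cells using thresholds from rapamycin (7.5 nM) and DMSO controls. Tsc2-/-, p53-/- MEFs exposed to compound for 24 h; PI cell count recorded as viability.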
p53null 39C kill – selectivity test: cytotoxicity in p53 null cells, nonpermissive temperature; Potency, µM (doses to about 46.1 µM), inactives show at the highest dose activity, negative = cell killing, usual class: cytotoxic; H1299 p53-null (neo) cells, 39C, ATPlite viability, 24 h; AID 904; actives 0.97% (n = 55,000);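 note: 0% = DMSO only and -100% = full killing by 100 µM tamoxifen; nearly all actives have a fitted effect of over 50% in size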
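H1299 lung cancer cells, p53-null (H1299-neo) or expressing p53 A138V (H1299-p53A138V), were plated overnight at 37C, then exposed to compounds at up to 46 uM for 24 hr at 39C. Viability was read by ATP-based luminescence.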
p53null 32C kill – p53 null cell cytotoxicity, permissive temperature; H1299-neo p53 null cells, ATP luminescence, 24 h, 32C; Potency, µM (titrated, usually from 46.1 µM), without a hit: top-dose activity change, negative = cytotoxicity, most hits filed as cytotoxic; actives 0.62% (n = 55,000);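 note: 0% = DMSO only and -100% = full killing by 100 µM tamoxifen; nearly all actives have a fitted effect of over 55% in size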
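H1299-neo, 600 cells/well; overnight 37C; cpd up to 46 uM, 24 h at 32C; ATPlite luminescence after 20 min RT; normalized to DMSO (0%) and tamoxifen 100 uM (100% kill); Hill-fit AC50.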
OvCa metastasis – ovarian cancer metastasis inhibition, 3D TME model | SKOV3ip1-GFP adhesion/invasion on 3D omental model, fluorescence | Potency, µM (highest dose often 45.8 µM), without a hit: top-dose activity change, negative = inhibition, hits mostly inhibitors | actives 0.1% (n = 46,000) | AID 1963576;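 note: plate controls were DMSO wells for no effect and tomatine positive control wells for full effect; nearly all actives have a fitted effect of over 65% in size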
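Primary human omental fibroblast/mesothelial 3D culture pre-formed 48 h. SKOV3ip1-GFP cells added with compounds (0.36-46 umol/L), incubated 2 h RT/16 h 37 C, fixed; GFP cells quantified at 488/509 nm.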
PMP22 txn – modulators of PMP22 gene transcription in S16 Schwann cells; S16 Pmp22-F2sN Schwann cells, FLuc/NLuc coincidence luminescence, 24 h; Potency, µM (doses to about 57.5 µM), for the others: at the highest dose activity change, negative = inhibition, most hits filed as inhibitors; actives 2% (n = 43,000); AID 1508649; active = clear falling dose curves in both reporters; inconclusive = both reporters move, but less clearly or upward; inactive = either reporter flat; the % is the NLuc reporter signal
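Rat S16 Pmp22-F2sN cells, 500-1,000/well in phenol red-free DMEM + 10% FBS, compound-treated 24 h (37C, 5% CO2). Luminescence: FLuc read, Stop&Glo added, NLuc read.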
S16 F2sN tox – S16 Schwann cell cytotoxicity | S16 Pmp22-F2sN Schwann cells (luciferase reporters placed in the Pmp22 gene) viability, CellTiter-Glo, 24 h | Potency, µM (top dose mostly 57.5 µM), without a hit: top-dose activity change, negative = cytotoxicity, actives largely listed as cytotoxic | actives 0.48% (n = 43,000); note: nearly all actives have a fitted effect of over 65% in size
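Rat S16 Schwann reporter line, 24 h treatment with library compounds delivered at 23 nL per well. Cell viability by CellTiter-Glo luminescence.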
Numbers without * were called inactive; i = inactive; ? = inconclusive; nt = no result shown; [ ] = another dose, or the depositor's remark. A selection: hits, their analogues and other compounds. The true share with any hit is near 3%. Unless noted, calls come from the whole dose curve; as a rule, active = well fitted curve in the direction sought with a large enough effect; inconclusive = small, poorly fitted or top-dose-only effect, or another doubt; inactive = no such curve, though single readings can be large; an effect the other way counts as inactive or inconclusive. Unless noted, % is set by controls: 0 for no effect and ±100 for the full control effect; potency is the fitted concentration of half-maximal effect.

SMILES | mTORC1 inh | p53null 39C kill | p53null 32C kill | OvCa metastasis | PMP22 txn | S16 F2sN tox
COc1ccc2nc(-c3ccc(N)cc3)[nH]c2c1 | nt | ? | 13µM* | nt | nt | nt
Cc1cccc2c1N(CCOc1ccc(C(C)(C)C)cc1)C(=O)C2=O | nt | nt | -13% | nt | nt | nt
O=C(NCc1cccc(F)c1)c1ccc(NC(=O)c2nsc3ccccc23)cc1 | 3% | 10µM* | ? | -1% | -5% | ?
CC(C=CC(=O)NO)=C[C@@H](C)C(=O)c1ccc(N(C)C)cc1 | nt | nt | nt | 0% | nt | nt
NC(=O)c1ccc(I)c([N+](=O)[O-])c1 | nt | nt | nt | -7% | nt | nt
O=C(Nc1ccccc1F)c1nc(S(=O)(=O)Cc2ccccc2F)ncc1Cl | 1.2µM* | ? | -11% | 3.2µM* | ? | 6.3µM*
CC(C)(C)c1ccc(/C=C/C(=O)Nc2ccc(S(N)(=O)=O)cc2)cc1 | -19% | ? | 25µM* | -14% | ? | ?
COc1ccc(Oc2nc3c(C)cccn3c(=O)c2/C=C(\C#N)c2nc3ccccc3[nH]2)cc1 | 13µM* | -21% | 2% | 3% | 7% | -3%
COCCCNC(=O)c1ccc2c(c1)nc1n2CCCCC1 | 7% | 13µM* | ? | -8% | -10% | 6%
Cc1ccn2c(Nc3ccccc3C)c(-c3ccc(N4CCOCC4)cc3)nc2c1 | -1% | 7% | 22% | -8% | -21% | -7%
OC[C@H]1O[C@@H](Oc2cc(O)cc(C=Cc3ccc(O)cc3)c2)[C@H](O)[C@@H](O)[C@H]1O | nt | nt | nt | 5% | nt | nt
COc1ccc(/C=C/C(=O)Nc2ccc3nc4c(c(Nc5ccc(OC)c(OC)c5)c3c2)CCCC4)cc1 | 3.7µM* | 6.3µM* | 13µM* | 5µM* | ? | ?
COc1ccc2c(c1)CCc1c(C(=O)Nc3ccccc3C(F)(F)F)noc1-2 | 16% | -18% | -11% | 1% | nt | nt
COc1ccc(Nc2cc(-c3cnc(N)nc3)nc(N3CCOCC3)n2)cn1 | nt | nt | nt | -15% | nt | nt
Cc1nc2c(C(=O)NCCc3ccc(Cl)cc3)c[nH]n2c(=O)c1Cc1ccccc1F | -7% | ? | ? | i | -32% | 18%
COc1ccc(NC(=O)CSc2oc(-c3cccs3)nc2S(=O)(=O)c2ccc(C)cc2)c(OC)c1 | 3% | -5% | 7% | 1% | 60% | 7%
CCOc1cc2ncc(C#N)c(Nc3ccc(OCc4ccccn4)c(Cl)c3)c2cc1NC(=O)C=CCN(C)C | nt | nt | nt | -10% | nt | nt
CCc1nn2c(=O)cc(COC(=O)c3ccccc3NC(=O)COc3ccccc3C)nc2s1 | 0% | 14% | -4% | -38% | -29% | 40%
CCc1ccc2oc(-c3cccc(NC(=O)c4cc5ccccc5o4)c3)nc2c1 | ? | -11% | -6% | i | 1% | 1%
CNc1nnc(-c2ccc(N(C)C)cc2)s1 | nt | 7.9µM* | 8.9µM* | nt | nt | nt
CCOC(=O)c1ccc(NC(=O)c2nc(SC(C)C)ncc2Cl)cc1 | 2% | -11% | -1% | i | ? | -9%
Cc1c(C(=O)OC2CCCCC2)[nH]c2c1C(=O)CC(c1ccc(F)cc1)C2 (stereo unspecified) | -3% | 4% | -4%[9.22 µM] | 11% | ? | 3%
CCOc1ccc(-n2nc3ccc(NC(=O)c4ccc(-c5cccc(Cl)c5)o4)cc3n2)cc1 | 12µM* | ? | -29% | 15% | ? | ?
CCOCc1cc(CN2CCN(c3cccc(C(F)(F)F)c3)CC2)c(O)c2ncccc12 | ? | ? | ? | -13% | 4.5µM* | ?
Cc1cccc(NC(=O)CSc2nc3c(sc4ccccc43)c(=O)n2CCCC(=O)NC2CCCC2)c1 | -11% | -4% | -7% | -5% | -29% | 8%
SMILES | mTORC1 inh | p53null 39C kill | p53null 32C kill | OvCa metastasis | PMP22 txn | S16 F2sN tox
COCc1cc(C)nc2sc(C(=O)Nc3ccc(C(C)=O)cc3)c(N)c12 | -9% | -10% | -6% | 3% | ? | 0%
COc1ccc2nc(NC(=O)c3nc(SCc4ccccc4F)ncc3Cl)sc2c1 | 2% | 13% | -6% | 3% | -1% | 11%
COc1cc(-c2nc(SCC(=O)Nc3ccc4c(c3)OCO4)c(-c3ccccc3)[nH]2)cc(OC)c1OC | -16% | ? | 17% | ? | -58% | ?
CCS(=O)(=O)N1CCCc2cc(C(=O)Nc3cccc(C(C)=O)c3)ccc21 | 2% | 6% | -5% | 1% | 9% | -19%
CCN1CCN(c2cc(C)c3cc(NC(=O)c4ccc(OC)c(OC)c4)ccc3n2)CC1 | ? | -5% | 2% | 0% | ? | 20µM*
CCCCOC(=O)c1ccc(NC(=O)c2sc3nc(C)cc(C)c3c2N)cc1 | 10µM* | ? | ? | ? | 2% | 10%
Cc1ccc(-c2cn3ccc(C)cc3n2)cc1 | -4% | 0.79µM* | 0.63µM* | i | ? | 10%
COc1ccccc1Cn1cc(C(=O)c2ccc(Cl)cc2)c(=O)c2ccccc21 | 3.3µM* | ? | 2% | ? | ? | ?
CC(C)NC(=O)Cn1c(=O)nc(-c2ccccc2F)c2cc(Cl)ccc21 | 0% | -19% | -10% | -8% | -6% | 4%
Cc1cc(C(=O)N2CCN(c3cccc(Cl)c3)CC2)n(-c2ccccc2)n1 | nt | nt | nt | 5% | nt | nt
CCOC(=O)c1ccccc1NC(=O)N1CCc2c(sc(C)c2CC)C1c1ccccc1 (stereo unspecified) | 22% | 4% | -4% | -1% | ? | 4%
CCCCOCc1cc(CN2CCN(c3cccc(Cl)c3)CC2)c(O)c2ncccc12 | ? | -7% | 7% | -23% | 2.7µM* | ?
CCCN(C(=O)c1cc2c(s1)-c1ccccc1OC2)c1ccccc1F | -1% | 26% | 23% | 9% | ? | 25%
COc1ccc(NC(=O)c2c(C)oc3ccc(O)c(CN4CCCC(C)C4)c23)cc1 (stereo unspecified) | ? | -13% | -5% | 3% | nt | nt
COc1ccc(C(=O)Nc2ccc3c(c2)OCCO3)cc1 | nt | 11µM* | 11µM* | nt | nt | nt
CCOc1ccc(-c2cn3nc(CC(C)C)sc3n2)cc1 | 2% | ? | ? | i | -28% | -4%
CCN1CCc2nc3sc(C(=O)Nc4cccc(Cl)c4C)c(N)c3cc2C1 | ? | ? | -4% | -6% | 12µM* | ?

Screening results deposited in PubChem BioAssay by National Center for Advancing Translational Sciences (NCATS).
